PubChem BioAssay (Tox21)
Records with an inconclusive call do not appear. Activity calls are given as the source filed them. Unless noted, calls come from the whole dose curve; as a rule, active = well fitted curve in the direction sought with a large enough effect in the repeat runs; inconclusive = weak or mixed curves; inactive = no such curve, though single readings can be large; an effect the other way counts as inactive or inconclusive.

How the values were obtained:
[1] = qHTS assay to identify small molecule agonists of the hypoxia (HIF-1) signaling pathway - cell viability counter screen (AID 1224844; calls by dose curve; note: nearly all actives have a fitted effect of over 50% in size)
Method in brief: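 Tox21 10K compounds were added to HRE-bla ME-180 cells (0.5% dialyzed FBS) and incubated 17 hrs at 37C; ATP-based CellTiter-Glo luminescence then reported cell viability in the same wells.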

[2] = qHTS assay to identify small molecule agonists of H2AX (AID 1224845; active = well fitted activation curve with a large enough effect in the signal ratio in the repeat runs, not every such curve was filed as active; the % refers to the signal ratio)
Method in brief: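 Phospho-H2AX Ser139 measured by HTRF (ex 320 nm; em 665 and 620 nm) after 24 hr antibody incubation. Compounds, 15 concentrations, 0.76% DMSO, were applied to CHO-K1 cells for 3hr at 37C before lysis.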

[3] = qHTS assay to identify small molecule agonists of the hypoxia (HIF-1) signaling pathway (AID 1224846; active = well fitted activation curve with a large enough effect in the signal ratio in the repeat runs, not every such curve was filed as active; the % refers to the signal ratio)
Method in brief: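 Steps: seed ME-180 HRE-bla cells (2,000/well, 0.5% dialyzed FBS); incubate 5 hrs at 37C; pin-transfer compounds or DMSO; incubate 17 hrs; add LiveBLAzer B/G substrate CCF4-AM; measure reporter activation by FRET.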

[4] = qHTS assay to identify small molecule agonists of H2AX - cell viability counter screen (AID 1224847; calls by dose curve;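 note: wild-type CHO-K1 cells; top concentration of the series differs between compounds; nearly all actives have a fitted effect of over 30% in size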)
Method in brief: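 Counter-screen for viability: CellTiter-Glo ATP luminescence read after 3 h compound treatment (15-point titration, 0.76% DMSO final) of CHO-K1 cells at 37C, with 30 min room-temperature reagent incubation.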

[5] = qHTS RealTime-Glo MT Cell Viability Assay in HepG2 cells - 24 hour (AID 1224867); note: nearly all actives have a fitted effect of over 50% in size
Method in brief: (§1)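 Viability was tracked continuously by NanoLuc luminescence from prosubstrate reduced by living HepG2 cells, at successive time points over 40 h of compound exposure. Cells with reagent were preincubated 5 h at 37 °C before compound addition.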

[6] = qHTS RealTime-Glo MT Cell Viability Assay in HEK293 cells - 32 hour (AID 1224868); note: top concentration of the series differs between compounds; nearly all actives have a fitted effect of over 50% in size
Method in brief: (§2)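 Viability tracked continuously by luminescence as live cells reduce a prosubstrate for NanoLuc; HEK293 cells preincubated 5 h, compound-treated at 37 C, and read at 0, 8, 16, 24, 32 and 40 h.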

[7] = A CellTox Green Cytotoxicity Assay to monitor cytotoxicity in HEK293 cells - 0 hour (AID 1224869); note: nearly all actives have a fitted effect of over 50% in size
Method in brief: (§3)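 Cytotoxicity was tracked continuously in HEK293 cells by a DNA-binding dye excluded from viable cells. Compounds were transferred in DMSO 5 h after seeding; fluorescence was recorded at intervals up to 40 h.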

[8] = qHTS RealTime-Glo MT Cell Viability Assay in HepG2 cells - 40 hour (AID 1224870); note: nearly all actives have a fitted effect of over 50% in size
Method in brief: (§4)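 Real-time viability: cells seeded at 600 per well together with NanoLuc and cell-permeant prosubstrate, compounds added after 5 h incubation. Luminescence tracked at 0, 8, 16, 24, 32 and 40 h of exposure.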

[9] = A CellTox Green Cytotoxicity Assay to monitor cytotoxicity in HEK293 cells - 40 hour (AID 1224871); note: nearly all actives have a fitted effect of over 45% in size
Method in brief: as §3

[10] = qHTS RealTime-Glo MT Cell Viability Assay in HEK293 cells - 16 hour (AID 1224872)
Method in brief: as §2

[11] = qHTS RealTime-Glo MT Cell Viability Assay in HepG2 cells - 8 hour (AID 1224873); note: nearly all actives have a fitted effect of over 55% in size
Method in brief: as §4

[12] = qHTS RealTime-Glo MT Cell Viability Assay in HEK293 cells - 40 hour (AID 1224874); conditions: RealTime-Glo luminescence; max response: hits give low values; note: nearly all actives have a fitted effect of over 50% in size
Method in brief: (§5)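 Nonlytic bioluminescent viability monitoring. HEK293 at 600 cells/well with reagent; 5 h settle; compound transfer by pintool; plates held at 37 C and read at set time points.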

[13] = A CellTox Green Cytotoxicity Assay to monitor cytotoxicity in HEK293 cells - 24 hour (AID 1224875); note: series mostly up to about 77 µM; nearly all actives have a fitted effect of over 45% in size
Method in brief: as §3

[14] = A CellTox Green Cytotoxicity Assay to monitor cytotoxicity in HepG2 cells - 16 hour (AID 1224876); note: nearly all actives have a fitted effect of over 45% in size
Method in brief: (§6)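 Real-time, homogeneous cytotoxicity readout: dead-cell DNA staining by CellTox Green in HepG2 monolayers, fluorescence measured at timed intervals up to 40 h of continuous compound exposure.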

[15] = qHTS RealTime-Glo MT Cell Viability Assay in HepG2 cells - 32 hour (AID 1224877); note: nearly all actives have a fitted effect of over 55% in size
Method in brief: as §1

[16] = A CellTox Green Cytotoxicity Assay to monitor cytotoxicity in HepG2 cells - 24 hour (AID 1224878); note: nearly all actives have a fitted effect of over 45% in size
Method in brief: as §6

[17] = A CellTox Green Cytotoxicity Assay to monitor cytotoxicity in HepG2 cells - 40 hour (AID 1224879); note: nearly all actives have a fitted effect of over 40% in size
Method in brief: as §6

[18] = qHTS RealTime-Glo MT Cell Viability Assay in HEK293 cells - 0 hour (AID 1224880)
Method in brief: as §5
% is set by controls: 0 for no effect and ±100 for the full control effect.

CCCCCCCCO[C@@H]1O[C@H](CO)[C@@H](O)[C@H](O)[C@H]1O
inactive: Potency [1] | Potency [2] | Potency [3] | Potency [4] | Potency [5] | Potency [6] | Potency [7] | Potency [8] | Potency [9] | Potency [10] | Potency [11] | max response [12] 4.48% | Potency [13] | Potency [14] | Potency [15] | Potency [16] | Potency [17] | Potency [18]

C=CC1CC2C=CC1C2 (stereo not given)
inactive: Potency [1] | Potency [2] | Potency [3] | Potency [4] | Potency [5] | Potency [6] | Potency [7] | Potency [8] | Potency [9] | Potency [10] | Potency [11] | max response [12] 2.72% | Potency [13] | Potency [14] | Potency [15] | Potency [16] | Potency [17]

Nc1c(CC(=O)O)cccc1C(=O)c1ccc(Br)cc1
inactive: Potency [1] | Potency [2] | Potency [3] | Potency [4] | Potency [5] | Potency [6] | Potency [7] | Potency [8] | Potency [9] | Potency [10] | Potency [11] | max response [12] 13% | Potency [13] | Potency [14] | Potency [15] | Potency [16] | Potency [17] | Potency [18]

CC1=CCCC(C)(C)C12CCC(C)O2 (stereo not given)
inactive: Potency [1] | Potency [2] | Potency [3] | Potency [4] | Potency [6] | Potency [7] | Potency [8] | Potency [9] | Potency [10] | Potency [11] | max response [12] -12.5% | Potency [13] | Potency [14] | Potency [15] | Potency [16] | Potency [17] | Potency [18]

CC(C)(CO)[N+](=O)[O-]
inactive: Potency [1] | Potency [2] | Potency [3] | Potency [4] | Potency [5] | Potency [6] | Potency [7] | Potency [8] | Potency [9] | Potency [10] | Potency [11] | max response [12] 3.49% | Potency [13] | Potency [14] | Potency [15] | Potency [16] | Potency [17]

CCCCCCCCCOS(=O)(=O)O
inactive: Potency [1] | Potency [2] | Potency [3] | Potency [4] | Potency [5] | Potency [6] | Potency [7] | Potency [8] | Potency [10] | Potency [11] | max response [12] 4.38% | Potency [13] | Potency [14] | Potency [15] | Potency [16] | Potency [17] | Potency [18]

COc1ccc2cccc(CCNC(C)=O)c2c1
inactive: Potency [1] | Potency [2] | Potency [3] | Potency [4] | Potency [5] | Potency [6] | Potency [7] | Potency [8] | Potency [9] | Potency [10] | max response [12] -8.88% | Potency [13] | Potency [15] | Potency [18]

COc1ccnc(CS(=O)c2nc3ccc(OC(F)F)cc3[nH]2)c1OC (stereo not given)
inactive: Potency [1] | Potency [2] | Potency [3] | Potency [4] | Potency [5] | Potency [6] | Potency [7] | Potency [8] | Potency [9] | Potency [10] | Potency [11] | max response [12] -16.2% | Potency [13] | Potency [14] | Potency [15] | Potency [16] | Potency [17] | Potency [18]

O=C(O)c1ccco1
inactive: Potency [1] | Potency [2] | Potency [3] | Potency [4] | Potency [5] | Potency [6] | Potency [7] | Potency [8] | Potency [9] | Potency [10] | Potency [11] | max response [12] 9.61% | Potency [13] | Potency [14] | Potency [15] | Potency [16] | Potency [17] | Potency [18]

O=C(O)CC(=O)C(=O)O
inactive: Potency [1] | Potency [2] | Potency [3] | Potency [4] | Potency [6] | Potency [7] | Potency [8] | Potency [9] | Potency [10] | Potency [11] | max response [12] -2.18% | Potency [13] | Potency [14] | Potency [15] | Potency [16] | Potency [17] | Potency [18]

Cc1cc(C(=O)O)ccc1[N+](=O)[O-]
inactive: Potency [1] | Potency [2] | Potency [3] | Potency [4] | Potency [5] | Potency [6] | Potency [7] | Potency [8] | Potency [9] | Potency [10] | max response [12] 9.13% | Potency [13] | Potency [14] | Potency [15] | Potency [16] | Potency [17]

CCCCC(CC)COC(=O)COc1ccc(Cl)cc1Cl (stereo not given)
inactive: Potency [1] | Potency [2] | Potency [3] | Potency [4] | Potency [5] | Potency [6] | Potency [7] | Potency [8] | Potency [9] | Potency [10] | Potency [11] | max response [12] 11% | Potency [13] | Potency [14] | Potency [15] | Potency [16] | Potency [17] | Potency [18]

Nc1ncn([C@H]2C[C@H](O)[C@@H](CO)O2)c(=O)n1
inactive: Potency [1] | Potency [2] | Potency [3] | Potency [4] | Potency [5] | Potency [6] | Potency [8] | Potency [9] | Potency [10] | max response [12] 2.14% | Potency [13] | Potency [15] | Potency [16] | Potency [17] | Potency [18]

C=C(C)C(=O)OCCO
inactive: Potency [1] | Potency [2] | Potency [3] | Potency [4] | Potency [5] | Potency [6] | Potency [7] | Potency [8] | Potency [9] | Potency [11] | max response [12] 3.51% | Potency [13] | Potency [15] | Potency [16] | Potency [17]
